Shiga toxin inh: blocks Shiga toxin action in Vero cells. Vero cells, Shiga toxin protein synthesis inhibition reporter. inhibition, % at 38.7 µM. actives 9.2% (n = 290,000). AID 2315; in the data active means inhibition mostly above about 28%, no sharp cut-off; inactive means mostly below about 43%; further: 0% is about no effect
LmPK inhibitor: LmPK (Leishmania mexicana) enzyme inhibition | Potency, µM (series often up to 57.5 µM), for inactives: top-dose activity change, negative = inhibition, actives largely listed as inhibitors | AID 1721 | Q27686 | actives 0.37% (n = 290,000) | purified LmPK, Kinase-Glo ATP luminescence, 1 h; further: potency means the concentration at half of the fitted maximal effect; on the % scale 0 is the no-effect control and ±100 the full control effect
Target sequence (Q27686 whole entry, looked up): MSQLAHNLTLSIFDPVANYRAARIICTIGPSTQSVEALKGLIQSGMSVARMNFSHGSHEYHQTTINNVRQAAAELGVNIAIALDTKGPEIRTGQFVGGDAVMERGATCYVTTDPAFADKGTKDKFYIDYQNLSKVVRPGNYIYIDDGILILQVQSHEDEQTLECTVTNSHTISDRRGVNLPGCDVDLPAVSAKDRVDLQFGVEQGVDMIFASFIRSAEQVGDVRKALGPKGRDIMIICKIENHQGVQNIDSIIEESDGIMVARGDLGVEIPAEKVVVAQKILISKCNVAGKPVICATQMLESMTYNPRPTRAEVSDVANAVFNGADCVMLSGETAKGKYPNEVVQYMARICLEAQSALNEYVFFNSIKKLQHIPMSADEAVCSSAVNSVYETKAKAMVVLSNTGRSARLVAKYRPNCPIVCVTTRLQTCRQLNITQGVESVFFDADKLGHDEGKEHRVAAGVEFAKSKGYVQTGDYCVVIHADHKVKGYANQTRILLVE
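ATP generated from ADP (0.1 mM) and PEP (0.5 mM) by 0.1 nM LmPK over 1 h at room temperature (pH 7.2 imidazole buffer) was detected by coupled luciferase luminescence. Values were normalized to uninhibited and no-enzyme wells.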
CHX counter: counter-screen hit for Shiga toxin inhibitors, cycloheximide; cell reporter, cycloheximide protein synthesis inhibition counterscreen; max response, %; actives 12% (n = 300,000); AID 2314; in the data active means max response mostly above about 13%, no sharp cut-off; inactive means mostly below about 14%; further: read at 38.3 µM for the half of the compounds with a filed dose; 0% is about no effect
RE007 growth inh: less growth of the S. pombe RE007 Vpr strain. AID 651644. Potency, µM (series often up to 92.2 µM), for the others: at the top dose activity change, negative = less growth, actives largely listed as inhibitors. S. pombe RE007 Vpr strain, BacTiter-Glo ATP luminescence, 24 h. actives 0.21% (n = 360,000); active means well fitted falling curve with a large enough effect; inconclusive means small, poorly fitted or top-dose-only effect; inactive means no such curve, though single readings can be large or run the other way; further: potency means the concentration at half of the fitted maximal effect; on the % scale 0 is the no-effect control and ±100 the full control effect; nearly all actives have a fitted effect of over 50% in size
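Fission yeast strain RE007, carrying one chromosomally integrated HIV-1 vpr copy, was seeded at OD 0.01 in PMG+AL medium with 23 nL pinned compound. After 24 h at 30 °C and 99% humidity, viability was read by BacTiter-Glo luminescence.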
Tb PYK inh: inhibitors of Trypanosoma brucei pyruvate kinase; Q57TT1; TbPYK enzyme, Kinase-Glo Plus ATP luminescence, 45 min; actives 0.12% (n = 410,000); AID 624173; Potency, µM (doses to about 76.8 µM), for inactives: top-dose activity, negative = inhibition, most hits filed as inhibitors; further: potency means the concentration at half of the fitted maximal effect; on the % scale 0 is the no-effect control and ±100 the full control effect; nearly all actives have a fitted effect of over 50% in size
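Assay buffer: 50 mM TEA pH 7.2, 100 mM KCl, 10 mM MgCl2, 0.05% BSA, 0.01% Tween-20. Pyruvate kinase from T. brucei plus substrate met compound, then ADP (130 uM final). Luminescence was read post 45 min RT.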
FBPA Giardia inh: Giardia lamblia aldolase inhibition. AID 2451. Potency, µM (top dose mostly 59.6 µM), for inactives: at the top dose activity, negative = inhibition, actives largely listed as inhibitors. A8B2U2. actives 0.71% (n = 290,000). purified Giardia FBPA; further: potency means the concentration at half of the fitted maximal effect; on the % scale 0 is the no-effect control and ±100 the full control effect; nearly all actives have a fitted effect of over 55% in size
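40 nM FBPA preincubated 10 min at RT with compound (up to 57.5 uM final), then substrate plus GAPDH/TPI/NAD/arsenate coupling and diaphorase/resazurin added. Fluorescence read after 20 min at RT, 525/598 nm.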
Numbers without * were called inactive; ? = inconclusive; nt = no result given; ! = a repeat was not active; [ ] = remark or other dose. The entries come from a sample that favours hits as a whole. Unless noted, the call rests on the fitted dose curve; in most records, active means well fitted curve in the direction sought with a large enough effect; inconclusive means small, poorly fitted or top-dose-only effect, or another doubt; inactive means no such curve, though single readings can be large; an effect the other way counts as inactive or inconclusive.

SMILES	Shiga toxin inh	LmPK inhibitor	CHX counter	RE007 growth inh	Tb PYK inh	FBPA Giardia inh
O=C(Cc1ccc(Cl)cc1)N1CCN(c2ccccc2)CC1	63	1%	31*	-3%	3%	6%
CSCC[C@H](NC(=O)[C@@H]1Cc2ccccc2CN1)C(=O)Nc1ccc2c(c1)OCCO2	87*	-6%	52*	-1%	1%	-23%
COc1ccc(/C(=C\C(=O)O)c2nccc3cc(OC)c(OC)cc23)cc1OC	nt	nt	nt	nt	nt	-7%
Cc1noc(C)c1COc1cccc(C(=O)OC(C)C#N)c1 (configuration not stated)	7	7%	-1	12%	-4%	1%
C/C(=N\Nc1ccc2nncn2n1)c1cccs1	21	-15%	41*	-2%	-11%	3%
Cc1ccc(C(C)C)cc1NC(=O)Nc1ccc([N+](=O)[O-])cc1	34*	1%	33	nt	1%	-9%
COc1ccc(OCc2cc(C(=O)NC3CCOC(C)(C)C3)no2)c2ccccc12 (configuration not stated)	103*	-12%	96*	nt	nt	nt
COc1ccc(OC)c(CNC(=O)c2cnc3c(C)cccn3c2=O)c1	nt	nt	nt	nt	4%	nt
CCOc1ccc(NC(c2ccccn2)c2oc(CO)cc(=O)c2O)cc1 (configuration not stated)	81*	2%	46*	-9%	-13%	?
O=C(Nc1ccn(Cc2ccccc2F)n1)c1ccc(COc2cccc(Br)c2)cc1	71*	-8%	54*	16%	0%	1%
CCc1ccccc1NC(=O)CN(c1cc(C(F)(F)F)ccc1Cl)S(=O)(=O)c1ccccc1	nt	nt	nt	nt	1%	nt
COc1ccccc1-c1cc(NC(=O)COc2ccccc2Cl)n(-c2ccccc2)n1	nt	nt	nt	nt	5%	nt
CC1CCC(C(O)(C(=O)c2ccccc2)c2ccccc2)C(=O)C1 (configuration not stated)	nt	nt	nt	18%	?	nt
COc1ccc(N/N=C(\C#N)C(=N)SCc2ccccc2)cc1	-17	5%	8	6%	-2%	-26%
Cc1ccn2cc(CCNC(=O)C3CC=CCC3C(=O)O)nc2c1 (configuration not stated)	77*	-2%	20*	-10%	5%	-1%
C#Cc1ccc([C@@H]2C=C(C(=O)OCC=C)O[C@H](OCc3ccc(CO)cc3)C2)cc1	23*	2%	31*	5%	-1%	-5%
COc1ccc(F)cc1S(=O)(=O)NCC(c1ccco1)S(=O)(=O)c1cccs1 (configuration not stated)	nt	nt	nt	nt	-5%	nt
Cc1cc(SCC(=O)c2cccs2)nc2ccccc12	73*	4%	42*	-9%	-18%	-5%
C=CCn1cnc2c(nnn2-c2ccc(C)c(C)c2)c1=O	88*	1%[11.5 µM]	40*	32%	-2%	2%
CCOC(=O)c1ccc(NC(=O)Nn2cnnc2)cc1	-1	1%	9	12%	-3%	4%
CCN(CC)CCn1c(=N)n(CC(=O)c2ccc(C)cc2)c2ccccc21	nt	-2%	27*	-4%	2%	-3%
COc1cccc(-c2noc(-c3ccc(Cl)nc3)n2)c1	83*	4%	30*	6%	2%	2%
Cc1nn(-c2ccccc2)c(Cl)c1/C=N/NC(=O)c1ccnn1C	107*	-3%	34*	0%	2%	nt
O=C(NCCc1ccccc1)[C@@H]1CC=C[C@@H]2CCN(C3CCCCC3)C(=O)[C@@H]21	nt	nt	nt	4%	0%	nt
O=C(OCc1cn(-c2ccc(Cl)cc2)nn1)c1ccccc1	18	-3%	1	28%	0%	-6%
SMILES	Shiga toxin inh	LmPK inhibitor	CHX counter	RE007 growth inh	Tb PYK inh	FBPA Giardia inh
Cc1ccc(C)c(SCC(=O)c2ccc[nH]2)c1	56*	5%	42*	1%	1%	-7%
Cc1nc2ccc(NC(=S)NC(C)C)cc2nc1C	12	-2%	20*	-5%	-3%	?
O=C(CSc1ccccc1)NCc1ccccc1	nt	-1%	18*	-6%	-3%	11%
Cc1nnc(N2C(=O)C(O)=C(C(=O)c3ccco3)C2c2ccc(F)cc2)s1 (configuration not stated)	-5	1%	-2	1%	0%	0%
COc1cccc(C(=O)Nc2cc(-c3ccccc3)no2)c1	nt	nt	nt	nt	0%	nt
c1ccc(OCCSc2nnc3sc4ccccc4n23)cc1	45*	-24%	16	-5%	-9%	18µM*
COc1cc(NC(=O)CSc2nnc(NC(C)C)s2)cc(OC)c1OC	-7	1%	-2	17%	-10%	2%
Cc1c2cnn(CC(=O)N3CCC4(CC3)OCCO4)c(=O)c2c(C)n1Cc1ccccc1	-14	-9%	-2	5%	6%	0%
CN(C)C(CSC(N)=O)CSC(N)=O	-6	nt	-5	nt	nt	-8%
CCOC(=O)C1CCN(C(=O)c2cc3cc4ccc(C)cc4nc3o2)CC1	45*	0%	30*	-3%	-12%	-7%
COc1cccc2cc(C(=O)NCC3CCCO3)c(=O)oc12 (configuration not stated)	33	-5%	30*	15%	4%	1%
CCCCN1C(=S)NC[C@@H]1Cc1ccc(O)cc1	-6	1%	7.2*	-3%	-13%	-8%
CC1CCCCN1C(=O)CSc1nnc(-c2c[nH]c3ccccc23)o1 (configuration not stated)	75	4%	28*	-8%	1%	5%
O=C(COC(=O)C1COc2ccccc2O1)NC(=O)Nc1ccc2c(c1)OCCO2 (configuration not stated)	35	2%	15*	5%	-11%	3%
CCCN1CCC(=O)N([C@H](CN=[N+]=[N-])CC(C)C)CC1	-6	8%	-1	-8%	-5%	-6%
Cc1cc(C(=O)NCCc2ccc(S(=O)(=O)NC(=O)NN3CCCCCC3)cc2)no1	-5	nt	8	nt	0%	-15%
CCC(=O)N1CCC1(C)C(=O)Nc1ccc2c(c1)OCO2 (configuration not stated)	nt	nt	nt	9%[18.4 µM]	-2%	nt
COc1ccc(N2CCN(c3nccs3)CC2)cc1	72*	0%	37*	-16%	0%	10%
Brc1ccc(-c2cn3c(n2)SCC3)cc1	100*	0%	35*	-4%	-3%	-3%
Nc1ccc(O)c2c(=O)cc(-c3ccccc3Cl)oc12	61*	-5%	45*!	-2%	3%	0%[89.2 µM]
NC(=S)c1cc2ccc(O)cc2oc1=O	-5	?	-3	-20%	-8%	-1%
COc1ccccc1CNS(=O)(=O)CCNC1CC1	nt	nt	nt	-3%	-11%	nt
